For one sequence, binding signal results are on record in publication PMC7862700, “An all-to-all approach to the identification of sequence-specific readers for epigenetic DNA modifications on cytosine”.

Common to all, as to assay: DAPPL (digital affinity profiling via proximity ligation, sequencing); 10 mM Tris-HCl pH 7.5, 50 mM NaCl, 1 mM DTT, 4% glycerol, room temperature, 30 min; GST-TFs on glutathione beads, 16-mer random dsDNA library, 0.1% formaldehyde crosslink after washing; high values mean tight binding
In one experiment the target is T1, FEV (Homo sapiens, UniProt Q99581 1-238).
T1 sequence: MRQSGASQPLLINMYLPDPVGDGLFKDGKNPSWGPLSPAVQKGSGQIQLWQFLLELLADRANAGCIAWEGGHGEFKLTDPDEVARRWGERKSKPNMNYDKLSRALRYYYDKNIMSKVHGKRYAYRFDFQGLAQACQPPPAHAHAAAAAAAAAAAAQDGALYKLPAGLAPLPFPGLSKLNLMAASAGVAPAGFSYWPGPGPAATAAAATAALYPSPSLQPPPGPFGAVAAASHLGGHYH
The settings on record: protein: recombinant; tags: N-terminal GST; dsDNA, one strand shown. A digest of the protocol: (§1)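 A tag-only sample was pooled with DNA-barcoded human transcription factors that had been expressed in yeast as GST fusions and captured on glutathione beads. The pools were incubated for 30 min at room temperature with 200 nmole of a random double-stranded 16-mer DNA library in Tris/NaCl/DTT/glycerol buffer, then washed, crosslinked with 0.1% formaldehyde, proximity-ligated (BsaI/T4 ligase, 1 h, 37 °C), PCR-amplified and sequenced on an Illumina NextSeq500. Binding signal is each hexamer's read frequency for a factor divided by its frequency for the tag-only sample.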

A further experiment addresses ETV5 (Homo sapiens, UniProt P41161 1-510). To be noted: protein: recombinant; tags: N-terminal GST; dsDNA, one strand shown. The essentials: as §1
Another experiment concerns the target HSF1 (Homo sapiens, UniProt Q00613 1-529). To be noted: protein: recombinant; tags: N-terminal GST; chain copies: 3; dsDNA, one strand shown. A digest of the protocol:
as §1

In another experiment the target is T2, SPIC (Homo sapiens, UniProt Q8N5J4 1-248).
T2 sequence: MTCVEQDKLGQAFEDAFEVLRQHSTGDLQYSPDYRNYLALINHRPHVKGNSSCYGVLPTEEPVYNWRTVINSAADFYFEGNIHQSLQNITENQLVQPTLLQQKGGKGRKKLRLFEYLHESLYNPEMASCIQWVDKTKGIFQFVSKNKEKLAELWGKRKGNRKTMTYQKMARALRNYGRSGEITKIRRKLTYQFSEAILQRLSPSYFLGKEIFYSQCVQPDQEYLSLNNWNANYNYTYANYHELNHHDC
To be noted: protein: recombinant; tags: N-terminal GST; dsDNA, one strand shown. A digest of the protocol: as §1

The target in a further experiment is ELF4 (Homo sapiens, UniProt Q99607 1-663). To be noted: protein: recombinant; tags: N-terminal GST; dsDNA, one strand shown. The essentials: as §1
The next experiment concerns the target T3, ELK4 (Homo sapiens, UniProt P28324-2 1-405).
T3 sequence: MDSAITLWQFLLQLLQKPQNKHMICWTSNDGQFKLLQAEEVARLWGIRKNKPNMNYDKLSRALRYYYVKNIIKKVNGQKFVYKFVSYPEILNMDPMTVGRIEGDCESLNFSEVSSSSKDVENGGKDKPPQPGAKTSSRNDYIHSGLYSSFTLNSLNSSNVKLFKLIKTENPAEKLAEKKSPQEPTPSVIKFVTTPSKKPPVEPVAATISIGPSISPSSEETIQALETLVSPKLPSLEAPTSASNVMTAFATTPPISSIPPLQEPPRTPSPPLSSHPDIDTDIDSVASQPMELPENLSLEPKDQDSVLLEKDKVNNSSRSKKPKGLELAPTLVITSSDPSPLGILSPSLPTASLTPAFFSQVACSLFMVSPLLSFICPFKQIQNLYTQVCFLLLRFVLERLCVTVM
To be noted: protein: recombinant; tags: N-terminal GST; dsDNA, one strand shown. The essentials:
as §1

For a further experiment, the target named is T4, ETV2 (Homo sapiens, UniProt O00321 1-342).
T4 sequence: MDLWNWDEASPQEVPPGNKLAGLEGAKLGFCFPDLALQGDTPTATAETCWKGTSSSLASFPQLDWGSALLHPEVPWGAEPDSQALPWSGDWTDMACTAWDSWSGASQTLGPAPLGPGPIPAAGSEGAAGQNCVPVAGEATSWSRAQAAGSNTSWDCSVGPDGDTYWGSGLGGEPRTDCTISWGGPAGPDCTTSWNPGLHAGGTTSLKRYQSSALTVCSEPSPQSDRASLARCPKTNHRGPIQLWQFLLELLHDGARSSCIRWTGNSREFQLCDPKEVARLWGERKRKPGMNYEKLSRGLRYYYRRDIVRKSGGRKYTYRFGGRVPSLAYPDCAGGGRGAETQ
The settings on record: protein: recombinant; tags: N-terminal GST; dsDNA, one strand shown. A digest of the protocol: as §1

For a further experiment, the target named is T5, ELF3 (Homo sapiens, UniProt P78545 1-371).
T5 sequence: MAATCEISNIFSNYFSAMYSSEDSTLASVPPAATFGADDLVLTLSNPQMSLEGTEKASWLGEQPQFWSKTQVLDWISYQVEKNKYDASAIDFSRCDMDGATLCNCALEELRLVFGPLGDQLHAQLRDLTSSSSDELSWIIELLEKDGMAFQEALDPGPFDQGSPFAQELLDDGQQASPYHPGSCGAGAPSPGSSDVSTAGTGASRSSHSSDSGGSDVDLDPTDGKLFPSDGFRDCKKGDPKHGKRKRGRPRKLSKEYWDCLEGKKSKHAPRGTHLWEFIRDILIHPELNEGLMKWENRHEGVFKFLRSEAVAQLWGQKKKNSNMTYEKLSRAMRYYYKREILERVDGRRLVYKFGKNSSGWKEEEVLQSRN
The settings on record: protein: recombinant; tags: N-terminal GST; dsDNA, one strand shown. A digest of the protocol: as §1

A further experiment addresses CRX (Homo sapiens, UniProt O43186 1-299). To be noted: protein: recombinant; tags: N-terminal GST; dsDNA, one strand shown. The essentials:
as §1

The target in a further experiment is ETV1 (Homo sapiens, UniProt P50549 1-477). To be noted: protein: recombinant; tags: N-terminal GST; dsDNA, one strand shown. The essentials:
as §1

For the next experiment, the target named is T6, ERF (Homo sapiens, UniProt P50548 1-548).
T6 sequence: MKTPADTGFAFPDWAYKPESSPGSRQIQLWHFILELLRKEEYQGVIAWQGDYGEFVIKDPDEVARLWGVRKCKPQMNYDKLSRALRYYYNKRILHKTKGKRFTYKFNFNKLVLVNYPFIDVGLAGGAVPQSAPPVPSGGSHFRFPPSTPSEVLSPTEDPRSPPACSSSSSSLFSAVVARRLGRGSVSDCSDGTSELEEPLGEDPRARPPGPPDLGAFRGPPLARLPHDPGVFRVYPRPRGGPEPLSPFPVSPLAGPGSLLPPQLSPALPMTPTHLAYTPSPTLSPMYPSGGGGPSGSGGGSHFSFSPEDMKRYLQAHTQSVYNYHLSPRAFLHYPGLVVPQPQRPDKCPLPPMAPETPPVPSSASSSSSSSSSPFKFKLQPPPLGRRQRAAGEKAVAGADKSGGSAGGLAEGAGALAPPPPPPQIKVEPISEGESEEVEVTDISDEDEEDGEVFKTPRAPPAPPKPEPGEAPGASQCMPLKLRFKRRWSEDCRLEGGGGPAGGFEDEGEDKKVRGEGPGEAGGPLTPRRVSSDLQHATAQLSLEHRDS
To be noted: protein: recombinant; tags: N-terminal GST; dsDNA, one strand shown. The essentials: as §1

The next experiment deals with T7, ETV3L (Homo sapiens, UniProt Q6ZN32 1-361).
T7 sequence: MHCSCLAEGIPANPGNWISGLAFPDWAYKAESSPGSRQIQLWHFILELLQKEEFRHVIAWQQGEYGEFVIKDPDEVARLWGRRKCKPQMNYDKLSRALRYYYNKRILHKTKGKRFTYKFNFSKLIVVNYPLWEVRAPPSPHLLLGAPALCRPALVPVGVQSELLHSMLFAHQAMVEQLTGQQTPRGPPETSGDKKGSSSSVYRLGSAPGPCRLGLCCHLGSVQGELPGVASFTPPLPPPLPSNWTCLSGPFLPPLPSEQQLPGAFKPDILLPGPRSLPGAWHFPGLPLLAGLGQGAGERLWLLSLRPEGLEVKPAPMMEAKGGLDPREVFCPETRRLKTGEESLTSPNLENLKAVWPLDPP
To be noted: protein: recombinant; tags: N-terminal GST; dsDNA, one strand shown. The essentials: as §1

A further experiment addresses T8, ETS2 (Homo sapiens, UniProt P15036 1-469).
T8 sequence: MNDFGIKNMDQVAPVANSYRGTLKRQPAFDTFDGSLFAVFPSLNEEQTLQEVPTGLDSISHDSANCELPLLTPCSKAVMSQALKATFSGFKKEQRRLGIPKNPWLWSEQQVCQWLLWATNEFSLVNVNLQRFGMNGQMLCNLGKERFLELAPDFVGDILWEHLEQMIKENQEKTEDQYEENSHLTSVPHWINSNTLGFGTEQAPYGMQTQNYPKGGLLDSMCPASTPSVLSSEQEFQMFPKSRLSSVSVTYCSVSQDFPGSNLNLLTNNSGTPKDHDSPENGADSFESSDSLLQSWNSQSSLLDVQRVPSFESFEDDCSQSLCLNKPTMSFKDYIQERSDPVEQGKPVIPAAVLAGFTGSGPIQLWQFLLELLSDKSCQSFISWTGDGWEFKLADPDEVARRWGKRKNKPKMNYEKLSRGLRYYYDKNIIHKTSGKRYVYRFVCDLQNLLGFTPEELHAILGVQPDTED
The settings on record: protein: recombinant; tags: N-terminal GST; dsDNA, one strand shown. A digest of the protocol:
as §1

For another experiment, the target named is T9, SPDEF (Homo sapiens, UniProt O95238 1-335).
T9 sequence: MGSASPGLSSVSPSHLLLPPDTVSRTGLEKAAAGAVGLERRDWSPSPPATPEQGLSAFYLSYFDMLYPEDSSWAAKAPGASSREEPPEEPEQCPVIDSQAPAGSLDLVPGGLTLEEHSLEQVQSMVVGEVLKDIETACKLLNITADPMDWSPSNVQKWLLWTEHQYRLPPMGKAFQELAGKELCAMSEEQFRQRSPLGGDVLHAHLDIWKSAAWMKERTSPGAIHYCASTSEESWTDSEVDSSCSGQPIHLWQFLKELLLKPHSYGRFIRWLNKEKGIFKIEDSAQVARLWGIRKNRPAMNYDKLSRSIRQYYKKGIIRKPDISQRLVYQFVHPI
The settings on record: protein: recombinant; tags: N-terminal GST; dsDNA, one strand shown. A digest of the protocol:
as §1

Another experiment concerns the target T10, ETV7 (Homo sapiens, UniProt Q9Y603 1-341).
T10 sequence: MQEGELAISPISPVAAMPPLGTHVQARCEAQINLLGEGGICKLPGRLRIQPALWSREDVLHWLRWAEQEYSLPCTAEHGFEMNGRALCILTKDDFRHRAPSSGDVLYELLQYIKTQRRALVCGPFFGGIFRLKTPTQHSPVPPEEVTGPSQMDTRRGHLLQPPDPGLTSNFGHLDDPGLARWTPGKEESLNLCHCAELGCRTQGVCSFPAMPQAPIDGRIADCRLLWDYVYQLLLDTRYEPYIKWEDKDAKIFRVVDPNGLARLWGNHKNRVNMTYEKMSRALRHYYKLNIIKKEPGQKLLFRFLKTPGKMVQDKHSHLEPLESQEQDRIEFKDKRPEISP
The settings on record: protein: recombinant; tags: N-terminal GST; dsDNA, one strand shown. The essentials: as §1

The target in another experiment is T11, ELF5 (Homo sapiens, UniProt Q9UKW6-2 1-255).
T11 sequence: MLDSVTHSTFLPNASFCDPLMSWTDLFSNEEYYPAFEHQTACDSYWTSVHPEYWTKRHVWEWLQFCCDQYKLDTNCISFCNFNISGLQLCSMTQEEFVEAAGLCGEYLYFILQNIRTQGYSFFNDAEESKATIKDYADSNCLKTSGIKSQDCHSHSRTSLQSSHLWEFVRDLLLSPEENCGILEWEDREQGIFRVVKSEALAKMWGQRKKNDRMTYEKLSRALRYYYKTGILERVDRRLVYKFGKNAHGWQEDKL
The settings on record: protein: recombinant; tags: N-terminal GST; dsDNA, one strand shown. The essentials:
as §1

Another experiment has as its target T12, ETV3 (Homo sapiens, UniProt P41162-2 1-143).
T12 sequence: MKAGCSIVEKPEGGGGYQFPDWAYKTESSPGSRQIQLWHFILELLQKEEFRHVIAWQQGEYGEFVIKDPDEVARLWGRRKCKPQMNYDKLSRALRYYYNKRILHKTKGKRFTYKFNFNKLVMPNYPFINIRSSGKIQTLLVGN
To be noted: protein: recombinant; tags: N-terminal GST; dsDNA, one strand shown. The essentials: as §1

For another experiment, the target named is ETV6 (Homo sapiens, UniProt P41212 1-452). To be noted: protein: recombinant; tags: N-terminal GST; dsDNA, one strand shown. A digest of the protocol: as §1
Sequence of ETV6 (P41212 whole entry): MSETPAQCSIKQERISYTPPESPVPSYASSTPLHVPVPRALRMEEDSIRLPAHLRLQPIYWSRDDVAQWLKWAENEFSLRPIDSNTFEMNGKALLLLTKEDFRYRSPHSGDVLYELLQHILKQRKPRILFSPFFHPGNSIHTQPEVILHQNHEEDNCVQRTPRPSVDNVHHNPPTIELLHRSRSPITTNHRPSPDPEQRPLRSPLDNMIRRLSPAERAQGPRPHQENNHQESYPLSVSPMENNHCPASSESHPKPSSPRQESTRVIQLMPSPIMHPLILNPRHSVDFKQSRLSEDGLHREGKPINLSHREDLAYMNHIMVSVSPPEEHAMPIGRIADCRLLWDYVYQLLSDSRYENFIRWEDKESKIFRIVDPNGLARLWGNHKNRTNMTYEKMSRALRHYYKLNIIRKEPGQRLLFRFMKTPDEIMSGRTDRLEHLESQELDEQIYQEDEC

Sequence of ELF4 (Q99607 whole entry): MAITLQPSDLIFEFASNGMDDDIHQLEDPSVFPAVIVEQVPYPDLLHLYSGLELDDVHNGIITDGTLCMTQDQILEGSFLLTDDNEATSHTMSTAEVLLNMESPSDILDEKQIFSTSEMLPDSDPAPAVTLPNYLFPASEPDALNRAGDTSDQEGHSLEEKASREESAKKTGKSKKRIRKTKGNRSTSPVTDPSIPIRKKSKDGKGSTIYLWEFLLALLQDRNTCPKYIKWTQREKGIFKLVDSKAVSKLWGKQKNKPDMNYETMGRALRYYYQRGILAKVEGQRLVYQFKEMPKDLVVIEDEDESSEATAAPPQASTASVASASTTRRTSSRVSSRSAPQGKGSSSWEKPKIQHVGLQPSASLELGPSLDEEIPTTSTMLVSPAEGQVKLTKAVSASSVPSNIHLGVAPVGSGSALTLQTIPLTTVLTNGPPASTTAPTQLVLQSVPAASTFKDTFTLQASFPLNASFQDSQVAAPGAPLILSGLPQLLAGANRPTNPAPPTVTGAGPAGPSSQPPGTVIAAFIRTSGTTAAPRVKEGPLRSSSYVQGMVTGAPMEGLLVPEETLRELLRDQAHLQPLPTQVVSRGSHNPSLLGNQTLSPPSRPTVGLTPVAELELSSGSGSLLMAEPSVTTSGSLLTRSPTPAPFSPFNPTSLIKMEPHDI
Sequence of ETV5 (P41161 whole entry): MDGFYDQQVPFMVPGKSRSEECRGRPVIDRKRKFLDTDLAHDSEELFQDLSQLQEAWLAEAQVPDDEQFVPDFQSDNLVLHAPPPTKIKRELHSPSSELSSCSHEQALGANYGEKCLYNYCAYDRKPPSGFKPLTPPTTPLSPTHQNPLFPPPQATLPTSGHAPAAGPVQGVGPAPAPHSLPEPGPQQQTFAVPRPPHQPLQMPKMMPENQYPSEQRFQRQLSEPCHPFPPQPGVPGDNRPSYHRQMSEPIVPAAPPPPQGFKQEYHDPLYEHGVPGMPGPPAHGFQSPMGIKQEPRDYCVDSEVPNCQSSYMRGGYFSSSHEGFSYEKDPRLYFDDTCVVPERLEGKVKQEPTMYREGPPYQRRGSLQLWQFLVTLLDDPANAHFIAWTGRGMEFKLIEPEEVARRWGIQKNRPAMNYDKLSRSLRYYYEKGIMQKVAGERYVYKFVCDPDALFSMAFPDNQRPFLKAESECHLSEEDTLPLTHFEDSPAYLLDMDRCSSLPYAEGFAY
Sequence of CRX (O43186 whole entry): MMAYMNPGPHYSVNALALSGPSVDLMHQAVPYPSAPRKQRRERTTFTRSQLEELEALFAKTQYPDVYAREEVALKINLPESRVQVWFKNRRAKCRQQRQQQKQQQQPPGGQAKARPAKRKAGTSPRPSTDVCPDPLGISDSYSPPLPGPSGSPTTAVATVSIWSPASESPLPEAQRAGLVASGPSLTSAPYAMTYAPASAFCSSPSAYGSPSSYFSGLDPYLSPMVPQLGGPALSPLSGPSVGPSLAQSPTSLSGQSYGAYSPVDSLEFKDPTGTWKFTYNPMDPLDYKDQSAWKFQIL
Sequence of HSF1 (Q00613 whole entry): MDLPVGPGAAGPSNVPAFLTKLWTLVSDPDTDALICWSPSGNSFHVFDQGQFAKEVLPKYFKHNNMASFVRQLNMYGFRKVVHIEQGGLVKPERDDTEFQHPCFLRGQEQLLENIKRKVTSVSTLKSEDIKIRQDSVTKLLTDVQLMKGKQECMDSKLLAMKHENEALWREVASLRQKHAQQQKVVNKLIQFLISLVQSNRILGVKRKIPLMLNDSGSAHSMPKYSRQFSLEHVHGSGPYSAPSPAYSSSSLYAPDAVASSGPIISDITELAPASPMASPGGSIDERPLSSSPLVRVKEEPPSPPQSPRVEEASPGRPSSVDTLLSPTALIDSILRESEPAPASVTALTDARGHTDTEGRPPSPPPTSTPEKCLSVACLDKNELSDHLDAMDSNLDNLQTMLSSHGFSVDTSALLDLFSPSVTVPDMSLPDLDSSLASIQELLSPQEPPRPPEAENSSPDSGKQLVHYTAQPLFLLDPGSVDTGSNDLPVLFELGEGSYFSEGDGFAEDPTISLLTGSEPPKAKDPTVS
Sequence of ETV1 (P50549 whole entry): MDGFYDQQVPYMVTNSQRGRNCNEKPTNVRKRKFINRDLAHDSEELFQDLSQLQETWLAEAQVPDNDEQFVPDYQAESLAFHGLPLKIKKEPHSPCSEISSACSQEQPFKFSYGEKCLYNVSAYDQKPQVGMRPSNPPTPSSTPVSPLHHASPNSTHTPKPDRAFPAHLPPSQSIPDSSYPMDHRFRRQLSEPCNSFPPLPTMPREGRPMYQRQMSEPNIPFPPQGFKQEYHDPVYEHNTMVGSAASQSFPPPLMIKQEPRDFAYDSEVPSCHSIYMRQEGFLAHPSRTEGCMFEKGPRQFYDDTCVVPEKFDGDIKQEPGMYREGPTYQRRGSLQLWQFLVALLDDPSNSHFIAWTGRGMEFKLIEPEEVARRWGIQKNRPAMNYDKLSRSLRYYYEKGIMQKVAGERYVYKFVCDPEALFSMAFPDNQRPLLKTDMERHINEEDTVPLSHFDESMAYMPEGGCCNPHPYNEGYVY

For CCCGCA, the binding signal with FEV was 1.26 fold enrichment (6-mer frequency, TF over GST control); with ETV5 it was 1.27 fold enrichment (6-mer frequency, TF over GST control); with HSF1, 1.22 fold enrichment (6-mer frequency, TF over GST control); with SPIC it was 1.27 fold enrichment (6-mer frequency, TF over GST control); with ELF4, 1.34 fold enrichment (6-mer frequency, TF over GST control); in the experiment with ELK4 it was 1.35 fold enrichment (6-mer frequency, TF over GST control). The binding signal with ETV2 was 1.28 fold enrichment (6-mer frequency, TF over GST control); with ELF3, 1.36 fold enrichment (6-mer frequency, TF over GST control); with CRX, 1.1 fold enrichment (6-mer frequency, TF over GST control); with ETV1, 1.23 fold enrichment (6-mer frequency, TF over GST control); in the experiment with ERF, 1.24 fold enrichment (6-mer frequency, TF over GST control); in the experiment with ETV3L, 1.22 fold enrichment (6-mer frequency, TF over GST control). Besides, the binding signal with ETS2 is 1.18 fold enrichment (6-mer frequency, TF over GST control); with SPDEF, 1.27 fold enrichment (6-mer frequency, TF over GST control); in the experiment with ETV7, 1.31 fold enrichment (6-mer frequency, TF over GST control); in the experiment with ELF5, 1.27 fold enrichment (6-mer frequency, TF over GST control); with ETV3 it was 1.2 fold enrichment (6-mer frequency, TF over GST control); with ETV6, 1.25 fold enrichment (6-mer frequency, TF over GST control).
